These results are taken from the supplement of paper PMC9694430.

The subject of the assay is T1, LOC_OS04G38480-cb003.
T1 sequence (whole entry): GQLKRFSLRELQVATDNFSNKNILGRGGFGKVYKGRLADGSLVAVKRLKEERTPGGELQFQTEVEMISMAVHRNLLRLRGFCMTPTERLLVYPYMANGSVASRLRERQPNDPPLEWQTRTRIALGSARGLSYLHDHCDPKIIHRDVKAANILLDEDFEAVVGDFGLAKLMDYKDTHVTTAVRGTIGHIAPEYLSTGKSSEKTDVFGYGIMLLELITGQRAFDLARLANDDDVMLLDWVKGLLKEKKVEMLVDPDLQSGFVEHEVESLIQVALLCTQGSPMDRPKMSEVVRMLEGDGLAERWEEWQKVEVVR
Nature of the assay: thermal shift delta Tm vs DMSO control; higher = stronger stabilization (binding). To be noted: 12.5 µM; protein concentration 2 µM. The method in brief:
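Compounds dissolved in DMSO were added to purified rice kinase domain constructs, which had been expressed in E. coli, for differential scanning fluorimetry. Each well held 19.5 μl of 2 μM kinase in 100 mM potassium phosphate pH 7.5, 150 mM NaCl, 10% glycerol and 5 × SYPRO Orange. Fluorescence was followed from 25°C to 95°C at a rate of 0.05°C/s. Shifts in Boltzmann-fitted melting temperature are triplicate means relative to DMSO-only protein.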
In the case of `Cc1ccccc1-n1c(Cn2ncc3c(N)ncnc32)nc2cccc(C)c2c1=O`, the “thermal shift delta Tm” value is -0.52 °C.

As for `CC(C)(C)c1cc(C=C(C#N)C#N)cc(C(C)(C)C)c1O` [Tyrphostin 9], the “thermal shift delta Tm” value amounted to 1.65 °C.

As for `COc1cc([C@@H]2c3cc4c(cc3[C@H](O)[C@H]3COC(=O)[C@@H]23)OCO4)cc(OC)c1OC` [Picropodophyllin (PPP)], the “thermal shift delta Tm” value was 0.78 °C.

`COc1ccc(N(C(=O)Oc2c(C)cccc2C)c2ccnc(Nc3ccc(N4CCN(C)CC4)cc3)n2)c(OC)c1`: the “thermal shift delta Tm” value was found to be 1.41 °C.

On to `Cn1cc(C2=C(c3cn(C4CCN(Cc5ccccn5)CC4)c4ccccc34)C(=O)NC2=O)c2ccccc21`, for which the “thermal shift delta Tm” value is 2.44 °C.

As for `CC(C)(C)c1cc(C=C(C#N)C#N)cc(Br)c1O`, the “thermal shift delta Tm” value was -0.82 °C.

Turning to `C/C(O)=C(\C#N)C(=O)Nc1cc(Br)ccc1Br`, the “thermal shift delta Tm” value was 1.9 °C.

Consider `O=c1[nH]c2ccc(Cl)cc2c(N[C@@H]2CN3CCC2CC3)c1-c1nc2ccccc2[nH]1`, for which the “thermal shift delta Tm” value was found to be 2.51 °C.

For the compound `COc1ccc2c(c1)/C(=C/c1cnc[nH]1)C(=O)N2`, the “thermal shift delta Tm” value was 2.32 °C.

Turning to `COc1ccc(C[C@H]2NC[C@H](O)[C@H]2OC(C)=O)cc1` [Anisomycin], the “thermal shift delta Tm” value was 0.22 °C.

Regarding `CCN1CCN(C(=O)Cc2ccc(Nc3ncc(F)c(Nc4ccc(C(=O)Nc5ccccc5Cl)cc4)n3)cc2)CC1` [Aurora A Inhibitor I], the “thermal shift delta Tm” value is 3.38 °C.
